Test results published in PubChem BioAssay (NCI).
“And” between values parts separate entries of the source, which are not always exact repeats. Equal entries are not always repeated. This is part of a sample that, as a whole, favours compounds with a hit. Of some 83,000 tested, about 20% had one in any assay.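 Single-concentration screen, 48 h exposure, 96-well plates. Endpoint: percent growth. Below 10 = active.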 The source made the active and inactive calls.

Tests used:
Test in all cases: NCI-60 one-dose screen, 48 h (100 = growth as untreated, 0 = no growth, -100 = all killed)
HCT-15 colon = conditions: 10 µM
HT29 colon = conditions: 10 µM
SNB-75 CNS = conditions: 10 µM
SNB-19 CNS = conditions: 10 µM
U251 CNS = conditions: 10 µM unless noted
PC-3 prostate = conditions: 10 µM
SK-MEL-5 melanoma = conditions: 10 µM unless noted
UACC-62 melanoma = conditions: 10 µM
LOX IMVI melanoma = conditions: 10 µM unless noted
SK-MEL-28 melanoma = conditions: 10 µM

Measured: growth

Clc1cc(Cl)c(Cl)nn1
inactive: HCT-15 colon 107% | HT29 colon 99.2% | SNB-75 CNS 107% | SNB-19 CNS 94.2% | U251 CNS 81.1% | PC-3 prostate 80.9% | SK-MEL-5 melanoma 103% | UACC-62 melanoma 88.7% | LOX IMVI melanoma 95.7% | SK-MEL-28 melanoma 116%

Nc1nc(=S)c2ncn(C3OC(CO)C(O)C3O)c2[nH]1 (centres undefined)
107% (inactive) and 9.43% (active): HCT-15 colon
104% (inactive) and 7.31% (active): LOX IMVI melanoma
inactive: HT29 colon 100% and 14.3% | SNB-75 CNS 101% and 27.5% | SNB-19 CNS 107% and 78.6% | U251 CNS 105% and 54.1% | PC-3 prostate 33.4% | SK-MEL-5 melanoma 116% and 22.7% | SK-MEL-28 melanoma 115% and 50.8%

CCN(CC)c1ccc(NC(C(=O)c2ccccc2)c2ccccc2)cc1 (centres undefined)
active: HCT-15 colon -16.4% | U251 CNS -17.5% | LOX IMVI melanoma -43.4%
inactive: HT29 colon 12.4% | SNB-75 CNS 81.7% | SNB-19 CNS 36.6% | PC-3 prostate 83.7% | SK-MEL-5 melanoma 78.8% | SK-MEL-28 melanoma 16.9%

Nc1ccc2cc3ccc(N)cc3nc2c1
105% (inactive) and -3.97% (active): SK-MEL-5 melanoma
104% (inactive) and 8.67% (active): U251 CNS
inactive: HCT-15 colon 105% and 15.3% | SNB-75 CNS 101% | SNB-19 CNS 108% and 30.4% | PC-3 prostate 94.5% and 14.4%
108% (inactive) and -6.93% (active): SK-MEL-28 melanoma
105% (inactive) and -30.1% (active): LOX IMVI melanoma
105% (inactive) and 4.36% (active): HT29 colon

OCC(O)C(O)C(O)C(/C=N/Nc1ccccc1)=N/Nc1ccccc1 (centres undefined)
inactive: HCT-15 colon 75% | HT29 colon 93.2% | SNB-75 CNS 66.3% | SNB-19 CNS 97.4% | U251 CNS 90.9% | PC-3 prostate 72.6% | SK-MEL-5 melanoma 86.8% | LOX IMVI melanoma 51.8% | SK-MEL-28 melanoma 103%

O=C(Nc1ccc(C(=O)O)c(O)c1)c1ccccc1
inactive: HCT-15 colon 104% and 99% | HT29 colon 103% and 105% | SNB-75 CNS 96.4% and 96.3% | SNB-19 CNS 107% and 102% | U251 CNS 96.6% and 104% | PC-3 prostate 91% and 97.5% | SK-MEL-5 melanoma 107% and 106% | UACC-62 melanoma 96.7% and 96.4% | LOX IMVI melanoma 97.4% and 97% | SK-MEL-28 melanoma 110% and 151%

COc1ccc(CC(=O)c2ccc(O)cc2O)cc1
inactive: HCT-15 colon 131% | HT29 colon 112% | SNB-75 CNS 111% | SNB-19 CNS 121% | U251 CNS 116% | PC-3 prostate 109% | SK-MEL-5 melanoma 103% | LOX IMVI melanoma 108% | SK-MEL-28 melanoma 139%

Cc1cc(NS(=O)(=O)c2ccc(N=Nc3cc(N=Nc4ccc(S(=O)(=O)Nc5cc(C)nc(C)n5)cc4)c4c(NC(=O)C(Cl)Cl)cccc4c3OC(=O)C(Cl)Cl)cc2)nc(C)n1 (tested in a mixture with another compound)
inactive: HCT-15 colon 88.8% and 84.2% | HT29 colon 118% | SNB-75 CNS 75.6% and 61.7% | SNB-19 CNS 97.4% and 95.7% | U251 CNS 97.5% and 97.7% | PC-3 prostate 97.4% and 106% | SK-MEL-5 melanoma 96.9% and 87.6% | UACC-62 melanoma 99.8% and 95.8% | LOX IMVI melanoma 92.6% and 104% | SK-MEL-28 melanoma 111%

CC(C)(C)CC(C)(C)c1ccc(OCCO)cc1
inactive: HCT-15 colon 99.8% | HT29 colon 99.3% | SNB-75 CNS 101% | SNB-19 CNS 106% | U251 CNS 104% | PC-3 prostate 117% | SK-MEL-5 melanoma 119% | LOX IMVI melanoma 99.1% | SK-MEL-28 melanoma 141%

O=C(/C=C/c1cccnc1)c1ccccc1
inactive: HCT-15 colon 63.2% | HT29 colon 14.1% | SNB-75 CNS 87.8% | SNB-19 CNS 82.8% | U251 CNS 37.3% | PC-3 prostate 88.1% | SK-MEL-5 melanoma 103% | LOX IMVI melanoma 27.5% | SK-MEL-28 melanoma 102%

O=C1C=C(O)c2ccccc2C1=O.[Ag]
inactive: HCT-15 colon 88.2% | HT29 colon 81.9% | SNB-75 CNS 87.9% | SNB-19 CNS 102% | PC-3 prostate 78.7% | UACC-62 melanoma 108% | SK-MEL-28 melanoma 92.3%

CC[N+](CC)=c1ccc2nc3c(cc(N)c4ccccc43)oc-2c1
active: HCT-15 colon -54.6% | HT29 colon 5.58% | SNB-75 CNS -73.4% | SNB-19 CNS -64.3% | U251 CNS -76.1% | PC-3 prostate -48.8% | UACC-62 melanoma -79.9% | LOX IMVI melanoma -58.7% | SK-MEL-28 melanoma -61.8%

OC(CN1CCCC2CCCCC21)c1cc2ccccc2c2ccccc12 (centres undefined)
active: HT29 colon 1.91% | SK-MEL-5 melanoma -84.6% | LOX IMVI melanoma -19.9%
inactive: HCT-15 colon 22.5% | SNB-75 CNS 12.5% | SNB-19 CNS 43.6% | U251 CNS 28.2% | PC-3 prostate 38.5% | SK-MEL-28 melanoma 49.4%

CSC1SCC2C(=O)N(C)C(C(C)C)C(=O)OCC(NC(=O)c3cnc4ccccc4n3)C(=O)NC(C)C(=O)N(C)C1C(=O)N(C)C(C(C)C)C(=O)OCC(NC(=O)c1cnc3ccccc3n1)C(=O)NC(C)C(=O)N2C (centres undefined)
active: HCT-15 colon 4.08% | HT29 colon 2.66% | SNB-75 CNS -80.2% | SNB-19 CNS -13.3% | U251 CNS 5.23% | PC-3 prostate -12.7% | SK-MEL-5 melanoma -73.1% | LOX IMVI melanoma 3.98% | SK-MEL-28 melanoma -13.9%

OCC1OC(n2cnc3c(=S)nc[nH]c32)C(O)C1O (centres undefined)
inactive: HCT-15 colon 104% and 55.5% | HT29 colon 98.4% and 45.9% | SNB-75 CNS 110% and 60.5% | SNB-19 CNS 111% and 97.4% | U251 CNS 93.5% and 83.2% | PC-3 prostate 89.1% and 73.1% | SK-MEL-5 melanoma 102% and 80.9% | LOX IMVI melanoma 98.2% and 16.1% | SK-MEL-28 melanoma 113%

CCCCCCCCCCCC[N+](C)(C)Cc1ccccc1
inactive: HCT-15 colon 90.8% | SNB-19 CNS 20.5% | U251 CNS 17.3% | LOX IMVI melanoma 25.9% | SK-MEL-28 melanoma 17.5%
active: HT29 colon 5.91% | SNB-75 CNS -12.7% | PC-3 prostate -18.7% | SK-MEL-5 melanoma -87.1%

Oc1ccc(N=Nc2ccccn2)c(O)c1
inactive: HCT-15 colon 30.5% | HT29 colon 21.6% | SNB-75 CNS 54.6% | SNB-19 CNS 31.2% | U251 CNS 24.2% | PC-3 prostate 36.1% | SK-MEL-28 melanoma 31.7%
active: UACC-62 melanoma -34.1% | LOX IMVI melanoma 8.85%

CN1CCN(CCCN2c3ccccc3Sc3ccc(C(F)(F)F)cc32)CC1
active: HT29 colon 5.41% | SK-MEL-28 melanoma -45.4%
inactive: HCT-15 colon 29.3% | SNB-75 CNS 52.5% | SNB-19 CNS 73.8% | U251 CNS 27.9% | PC-3 prostate 39.8% | SK-MEL-5 melanoma 24.5% | LOX IMVI melanoma 15.3%

CC(=O)Nc1cc(C)ccc1C
inactive: HCT-15 colon 101% | HT29 colon 95.3% | SNB-75 CNS 96.2% | SNB-19 CNS 101% | U251 CNS 101% | PC-3 prostate 106% | SK-MEL-5 melanoma 93.3% | LOX IMVI melanoma 101% | SK-MEL-28 melanoma 105%

NC1=C(Cl)C(=O)c2ccccc2C1=O
active: SNB-75 CNS -0.135% | SK-MEL-5 melanoma -80.8%
inactive: HCT-15 colon 51% | HT29 colon 58.8% | SNB-19 CNS 72.1% | U251 CNS 50.5% | PC-3 prostate 53% | LOX IMVI melanoma 19.2% | SK-MEL-28 melanoma 105%

CO[C@H](C(=O)[C@@H](O)[C@@H](C)O)[C@@H]1Cc2cc3cc(OC4CC(OC5CC(O)C(O)C(C)O5)C(O)C(C)O4)c(C)c(O)c3c(O)c2C(=O)[C@H]1OC1CC(OC2CC(OC3CC(C)(O)C(O)C(C)O3)C(O)C(C)O2)C(O)C(C)O1 (some centres undefined)
inactive: SNB-19 CNS 13.3% | PC-3 prostate 10.5%
active: HCT-15 colon 6.74% | HT29 colon 0.182% | SNB-75 CNS -56.9% | U251 CNS 9.37% | LOX IMVI melanoma 7.02%

CC1=CC(C)=Nc2ccc(Cl)cc2N1
inactive: HCT-15 colon 113% | HT29 colon 119% | SNB-75 CNS 90.4% | SNB-19 CNS 106% | U251 CNS 101% | PC-3 prostate 91.9% | LOX IMVI melanoma 91.4% | SK-MEL-28 melanoma 124%

NNc1c2ccccc2nc2ccccc12
inactive: HCT-15 colon 35.1% | HT29 colon 34.5% | SNB-75 CNS 55% | SNB-19 CNS 56.9% | U251 CNS 48% | PC-3 prostate 50.7% | SK-MEL-5 melanoma 22% | LOX IMVI melanoma 58.7% | SK-MEL-28 melanoma 76.7%

CCCC1CCC(=C2C(=O)CCC2=O)O1 (centres undefined)
inactive: HCT-15 colon 105% and 92% | HT29 colon 94.2% and 97.4% | SNB-19 CNS 99.7% and 98.9% | U251 CNS 102% and 98.5% | PC-3 prostate 95.1% and 103% | SK-MEL-5 melanoma 88.6% and 102% | LOX IMVI melanoma 94.5% and 97.6% | SK-MEL-28 melanoma 103%
81.8% (inactive) and -17.8% (active): SNB-75 CNS
